Hits are enriched below; roughly 3.4% of the tested compounds scored in any of these assays.
FLuc inh: inhibitors of firefly luciferase | P08659 | purified firefly luciferase, luminescence, 8 min | Potency, µM (series often up to 57.1 µM), without a hit: top-dose activity change, negative = inhibition, actives largely listed as inhibitors | hit rate 2.2% among 72,000 | AID 411; active means well fitted inhibition curve with a large enough effect; inconclusive means small, poorly fitted or top-dose-only effect; further: on the % scale 0 is the no-effect control and ±100 the full control effect; nearly all actives have a fitted effect of over 40% in size
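Inhibition of light generation by firefly luciferase from ATP and luciferin was profiled with concentration-response curves per sample, ATP held at 10 uM within the enzyme's linear range. Plates were read by luminescence after an 8-minute ambient incubation.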
Bst PK mod: modulators of Bacillus stearothermophilus pyruvate kinase; purified pyruvate kinase, luminescence ATP production; ribose 5-phosphate activator present at AC10; Potency, µM; hit rate 1.2% among 51,000; AID 361; in the data active means potency below about 11 µM; inconclusive means mostly about 12 µM to 25 µM;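 the screen sought inhibitors and activators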;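 further: scaled between full activation by ribose 5 phosphate and full inhibition by luteolin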
GBA activity: human lysosomal glucosylceramidase modulation. Potency, µM. P04062. purified enzyme, resorufin glucoside fluorescence (screen aimed at inhibitors), 20 min. AID 360. hit rate 1.1% among 48,000; in the data active means potency below about 15 µM; inconclusive means mostly about 16 µM to 33 µM;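 further: the screen sought inhibitors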
Target sequence (P04062 whole entry, looked up): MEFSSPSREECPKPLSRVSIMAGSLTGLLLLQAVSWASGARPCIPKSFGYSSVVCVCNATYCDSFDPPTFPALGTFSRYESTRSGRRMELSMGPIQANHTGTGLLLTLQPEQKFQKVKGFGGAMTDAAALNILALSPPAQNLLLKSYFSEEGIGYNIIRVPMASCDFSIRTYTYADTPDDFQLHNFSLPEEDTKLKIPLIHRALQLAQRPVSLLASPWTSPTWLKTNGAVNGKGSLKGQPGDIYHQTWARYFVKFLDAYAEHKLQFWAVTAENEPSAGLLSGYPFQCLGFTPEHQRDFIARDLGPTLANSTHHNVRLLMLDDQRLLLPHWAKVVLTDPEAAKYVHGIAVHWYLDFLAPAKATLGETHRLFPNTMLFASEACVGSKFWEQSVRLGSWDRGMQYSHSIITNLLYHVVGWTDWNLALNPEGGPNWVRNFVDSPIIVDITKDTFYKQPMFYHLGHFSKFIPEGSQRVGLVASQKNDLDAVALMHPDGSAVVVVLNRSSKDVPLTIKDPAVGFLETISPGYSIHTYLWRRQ
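Compounds titrated against 0.2 nM normal enzyme, 30 uM resorufin beta-D-glucopyranoside substrate, citrate/phosphate buffer with taurocholate and tween-20, pH 5.9. Reaction ran 20 min at room temperature; fluorescence (Ex 548/Em 600) gave AC50.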
Active calls of the source: *; i = inactive; ? = inconclusive; nt = not tested or not shown; [ ] = another dose, or the depositor's remark. Potency means the concentration at half of the fitted maximal effect.

SMILES	FLuc inh	Bst PK mod	GBA activity
CCN(CC)S(=O)(=O)c1cc(C(=O)Nc2ccc(Cl)cn2)ccc1C	7.9µM*	nt	nt
COc1ccc(C(=O)Cn2nnc(-c3ccccc3-n3cnnn3)n2)cc1	-2%	4.2*	>77
Cc1nnc(SCC(=O)Nc2nsc(-c3ccccc3)n2)s1	-12%	nt	>77
CC(C)NC(=O)N1CCCC2(CCN(C(=O)c3ccncc3)CC2)C1	1%[11.4 µM]	nt	nt
Cc1cc(C(=O)CN2C(=O)NC3(CCCc4ccccc43)C2=O)c(C)n1Cc1cccs1 (stereo not drawn)	13µM*	nt	>77
CC(C)NC(=O)N1CCCC2(CCN(C(=O)c3ccco3)CC2)C1	1%[11.4 µM]	nt	nt
c1ccc(-c2ccccn2)nc1	4%	nt	nt
COC(=O)CSc1nc2ccccc2o1	2%	>57	>77
COC(=O)c1sccc1NC(=O)c1c(C)noc1C	2%	>57	12*
COCCn1c(=O)c(-c2cn(C)c3ccccc23)nc2cnc(Oc3cccc(Cl)c3)nc21	0%[11.4 µM]	nt	nt
COc1cccc(-c2nnc3sc(C4CCCCC4)nn23)c1	-1%[25.5 µM]	>26	nt
C[C@@H](C(=O)O)/C(=C/c1ccc2c(c1)OCO2)C(=O)O	-1%[11.4 µM]	nt	nt
Nc1ncnc2c1ncn2[C@@H]1O[C@@H](COP(=O)(O)OP(=O)(O)OP(=O)(O)OP(=O)(O)OC[C@@H]2O[C@@H](n3cnc4c(N)ncnc43)[C@@H](O)[C@H]2O)[C@H](O)[C@@H]1O	2%	nt	nt
O=C(Nc1nc2c(s1)CCCC2)C1COc2ccccc2O1 (stereo not drawn)	10µM*	nt	nt
COc1cccc(NC(=O)COC(=O)c2ccco2)c1	-47%	>57	>77
C[N+](C)(C)c1ccc([C@H](N)C(=O)O)cc1	0%[11.4 µM]	nt	nt
O=C(O)CC[C@@H](C(=O)O)N1C(=O)[C@@H]2[C@@H]3CC[C@H](C3)[C@@H]2C1=O	4%[11.4 µM]	nt	nt
C[C@H](O/N=C1/[C@H]2O[C@@H]2[C@@H](O)[C@H]2[C@H]1CCn1c(=O)n(-c3ccccc3)c(=O)n12)c1cn([C@H]2COC[C@H]2O)nn1	-2%[11.4 µM]	nt	nt
O=C(NCc1ccco1)c1cc(-c2ccc3c(c2)OCO3)on1	-8%	>57	>77
O=C(Cc1ccccc1)Nc1nc(-c2cccs2)cs1	-26%	nt	>77
Cc1ccc(S(=O)(=O)N2CCOCC2)cc1C(=O)Nc1nc(-c2cccnc2)cs1	1%	8.6*	>77
O=C(O)CN(CCN(CC(=O)O)CC(=O)O)CC(=O)O.[Mn]	3%[11.4 µM]	nt	nt
COc1ccc(C(=O)N2CCC[C@@]3(CCN(c4ccccc4)C3)C2)cc1	1%[11.4 µM]	nt	nt
Cn1c(NCc2c[nH]c3ccccc23)nc2ccccc21	25µM*	nt	>77
COc1c2c(nc3ccccc13)O[C@@H]([C@@](C)(O)CO)C2	1%	nt	nt
SMILES	FLuc inh	Bst PK mod	GBA activity
Cn1c(/N=C/c2c[nH]c3ccccc23)nc2ccccc21	0.63µM*	0.3*	?
CCOc1ccc(C2C=C(c3ccccc3)Nc3nnnn32)cc1 (stereo not drawn)	-10%	>57	3.7*
CCOC(=O)c1sc(NC(=O)c2cccs2)cc1C	2µM*	nt	>77
CCc1ccc(-c2cn(-c3nc(C)cc(C)n3)c(=N)o2)cc1	16µM*	nt	i
Cc1nc2c3cnn(-c4ccc(C)c(C)c4)c3ncn2n1	-8%	nt	>77
O=C(O)c1cc2c(cc1S(=O)(=O)O)[C@H]1[C@@H]([C@H]3[C@H]2[C@@]2(Cl)C(Cl)=C(Cl)[C@]3(Cl)C2(Cl)Cl)[C@]2(Cl)C(Cl)=C(Cl)[C@@]1(Cl)C2(Cl)Cl	1%[11.4 µM]	nt	nt
Cc1cnc(CNc2nc(-c3ccc(C(=O)N(C)C)cc3)nc3ccccc23)cn1	-9%[2.29 µM]	nt	nt
C[C@H]1COC(=O)[C@H](Cc2ccccc2)NC(=O)[C@@H](C)COC(=O)[C@H](Cc2ccccc2)NC1=O	1%[11.4 µM]	nt	nt
Oc1c(Cl)cc(C(c2cc(Cl)c(O)c(Cl)c2)C(c2cc(Cl)c(O)c(Cl)c2)c2cc(Cl)c(O)c(Cl)c2)cc1Cl	-1%[11.4 µM]	nt	nt
CC(=O)Nc1cccc(N(C)S(C)(=O)=O)c1	-1%	>57	>77
Cc1ccccc1S(=O)(=O)O[C@@H]1NS(=O)(=O)c2ccccc21	2%[11.4 µM]	nt	nt
Cn1c(=O)c2[nH]c([C@@H]3CC(=O)C[C@H](c4nc5c([nH]4)c(=O)n(C)c(=O)n5C)N3)nc2n(C)c1=O	-1%[11.4 µM]	nt	nt
CCN(CC)c1ccc(C(=O)Nc2cccc(F)c2)cc1	10µM*	nt	nt
O=C(c1ccc(Cl)cc1)N1CCCCC(Sc2nnc(-c3ccc4c(c3)OCO4)o2)C1=O (stereo not drawn)	13µM*	nt	>77
Nc1ccc(-c2nc3ccccc3[nH]2)cc1	16µM*	nt	nt
CCNc1ncc2nc(-c3ccc(OC)cc3)c(=O)n(C)c2n1	-24%[11.4 µM]	nt	nt
O=C(COc1ccc2c(c1)CCC2)N1CCc2ccccc21	25µM*	>57	>77
N=c1nc(N)nc(N)n1-c1ccc(S(N)(=O)=O)cc1	4%[11.4 µM]	nt	nt
CCC(=O)Nc1cc2nn(-c3ccccc3)nc2cc1Cl	?	nt	>77
Cc1ccc(-c2cc(C(=O)N3CCOCC3)c3ccccc3n2)cc1	13µM*	i	>77
COc1cc(NC(=O)c2cc3ccccc3o2)c(OC)cc1Cl	0%	nt	nt
O=C(c1csnn1)N1CCC2(CC1)CCN(c1ccccc1)CC2	0%[11.4 µM]	nt	nt
O=c1cc(-c2ccccc2O)oc2c(O)c(O)ccc12	-22%[11.4 µM]	nt	nt
COc1ccc(NC(=O)C2C(=O)N(C)C3(C)CC2c2ccccc2O3)cc1 (stereo not drawn)	0%	>57	>77
C=C1CC[C@@H]2O[C@]2(C)CC[C@@H]2[C@H]1CC2(C)C	1%[11.4 µM]	nt	nt
SMILES	FLuc inh	Bst PK mod	GBA activity
Cc1ccc(-c2cc3nc4c(c(=O)n3[nH]2)CCCC4)cc1	4µM*	nt	nt
O=C(OCC(=O)N1CCN(C(=O)c2ccco2)CC1)c1cc(-c2ccccc2)nc2ccccc12	-13%	?	>77
C=CC1=C(C)C2=Cc3c(C=C)c(C)c4[n]3[Sn+2][n]3c(c(C)c(CCC(=O)O)c3=CC3=NC(=C4)C(C)=C3CCC(=O)O)=CC1=N2	2%	nt	nt
COc1ccc(-c2nc3cnc(N4CCOCC4)nc3n(CCC#N)c2=O)cc1	-8%[11.4 µM]	nt	nt
CN1C(=O)N(C)C(NC(=O)Nc2ccccc2)C1NC(=O)Nc1ccccc1 (stereo not drawn)	-4%	>57	>77
O=C(COc1cccc2cccnc12)Nc1nccs1	16µM*	>57	>77
O=C(c1cccc(F)c1)N1CCC2(CC1)CN(C(c1ccccc1)c1ccccc1)C2	-5%[11.4 µM]	nt	nt
CN(C)c1ncc2nc(-c3ccc(F)cc3)c(=O)n(C)c2n1	-2%[11.4 µM]	nt	nt
O=C(Nc1ccc(N2CCOCC2)c(Cl)c1)c1ccco1	13µM*	i	>77
CC(CC(=O)O)(CC(=O)O)C(=O)O	3%[11.4 µM]	nt	nt
CCc1nnc(NC(=O)c2ccc(-c3cccc(C(F)(F)F)c3)o2)s1	4%	>57	1.8*
COc1cccc(-c2ccc3ncnc(N4CCOCC4)c3c2)c1	0%[2.29 µM]	nt	nt
CCOC(=O)c1n[nH]c2ccccc12	2%[25.5 µM]	>26	nt
CC(=O)c1sc(NC(=O)C=C(C)C)nc1C	-5%	>57	>77
N#CCCCCN1c2cccc3cccc(c23)S1(=O)=O	-1%	7.9*	>77
Cc1ccc(N2CCN(S(=O)(=O)c3ccc(F)c(C)c3)CC2)c(C)c1	-2%	11*	>77
O=C(O)CCSC1=NCCN1	2%[11.4 µM]	nt	nt
Cc1nc2cc(CO)ccc2s1	-35%	>57	>77
CCCS(=O)(=O)NCCc1cc2c(OC)ccc(OC)c2[nH]c1=O	-4%	6.4*	>77
C#CCCCO/N=C1/C[C@@H](O)[C@@H](O)[C@@H]2[C@@H]3C(=O)N(Cc4ccccc4)C(=O)[C@H]3CC[C@H]12	0%[11.4 µM]	nt	nt
COc1cccc(-c2cc(C(F)(F)F)n3nc(N)nc3n2)c1	2%	>57	>77
CCOc1cccc2cc(-c3cn4cc(C)ccc4n3)c(=O)oc12	0.16µM*	1.2*	>77
CC(=O)OCC(=O)[C@@]1(OC(C)=O)[C@H](C)C[C@H]2[C@@H]3C[C@H](F)C4=CC(=O)C=C[C@@]4(C)[C@]3(F)[C@H](O)C[C@@]21C	10%[25.5 µM]	nt	nt
O=[N+]([O-])c1cccc2c[nH]nc12	-1%	nt	nt

High-throughput results as filed in PubChem.
